# Shown are actives, neighbours in structure and some others; about 1.2% of the full set was active somewhere.
# NR2F2 inh = NR2F2 (human) inhibition, primary screen | HEK293T NGFI-A luciferase reporter, luminescence | inhibition, % at 8.6 µM | 370,000 compounds, 0.7% hits;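 active = inhibition above a per-plate cutoff, mean inhibition of test wells between control levels plus 3 SD, cut at about 38% in these data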;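 also: cells cotransfected with COUP-TFII expression vector driving the NGFI-A reporter; 0% = median of COUP-TF2 test wells and 100% = reporter-only cells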
# SRC1 inh = human NCOA1 inhibition. Q15788. HEK293 GAL4-SRC1 luciferase reporter, luminescence. inhibition, % at 3.6 µM. 360,000 compounds, 0.12% hits. AID 588354;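 active = inhibition above the campaign mean plus 3 SD, with each screening campaign given its own cutoff, cut at about 60% in these data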;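 also: 0% = DMSO treated cells and 100% = gossypol at 36 µM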
# SRC2 inh = human SRC2 (NCOA2) inhibition; inhibition, % at 9 µM; 370,000 compounds, 0.17% hits; Q15596; HEK293 GAL4-SRC2 luciferase reporter, luminescence;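 active = inhibition above the mean inhibition of all tested compounds plus 3 SD, set per campaign, cut at about 52% in these data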;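 also: 0% = DMSO treated cells and 100% = cells given Gossypol at 36 µM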
# Gli-Sufu block = Gli-Sufu pathway antagonism | Sufu-KO-LIGHT fibroblasts, Gli luciferase reporter luminescence | inhibition, % at 5 µM | 340,000 compounds, 0.74% hits | AID 588413;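 active = inhibition above about 55%, limit read from the data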;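 also: 0% = DMSO-treated cells and 100% = wells with medium but no cells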
# NR5A2 inv ag = suppresses constitutive activity of human LRH-1; O00482; HEK293T StAR-luciferase reporter, LRH-1 transfected, 24 h; inhibition, % at 3.6 µM; 360,000 compounds, 0.13% hits; AID 602396;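 active = inhibition above the mean inhibition of all tested compounds plus 3 SD, cut at about 73% in these data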;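 also: 0% = DMSO wells and 100% = reporter-only cells lacking LRH-1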
# NCOA3 inh = human NCOA3 inhibition. inhibition, % at 3.6 µM. AID 588352. HEK293 GAL4-SRC3 luciferase reporter, luminescence. 360,000 compounds, 0.17% hits. Q9Y6Q9;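 active = inhibition above a per-campaign cutoff, the mean of all compounds plus 3 SD, cut at about 60% in these data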;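 also: 0% = DMSO-treated cells and 100% = gossypol-treated cells at 36 µM; higher means less SRC3-driven luciferase light from the GAL4 reporter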
# VP16 Luc counter = inhibits VP16 reporter, flagging COUP-TFII antagonist hits; HEK293 Gal4-VP16 luciferase reporter, luminescence; inhibition, % at 8.5 µM; 2,500 compounds, 25% hits; shares compounds with NR2F2 inh; AID 687007; in the data active = inhibition above about 13%
# NR2F2 inh conf = confirmation of human COUP-TFII (NR2F2) inhibitors. shares compounds with NR2F2 inh. HEK293 NGFI-A luciferase reporter, luminescence. inhibition, % at 8.5 µM. 2,500 compounds, 45% hits. AID 687008;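 active = mean inhibition over three repeats above a set limit taken from the earlier primary screen, cut at about 38% in these data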;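 also: 100% = cells given the luciferase reporter alone without the COUP-TF2 vector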
# Active calls of the source: *; nt = no result shown.
SMILES,NR2F2 inh,SRC1 inh,SRC2 inh,Gli-Sufu block,NR5A2 inv ag,NCOA3 inh,VP16 Luc counter,NR2F2 inh conf
C[C@H]1[C@H](N(C)C)CC[C@@]23CCCN2C(=O)CCC[C@@H]13,-11.6,nt,nt,nt,nt,nt,nt,nt
COc1cccc(N2CCN(c3c4c(nc5ncnn35)CCC4)CC2)c1,54.9*,-9.4,9.4,24.3,21.1,-5.5,-6.9,11.6
Nc1ccc(-c2ccc(N)c(C(=O)O)c2)cc1C(=O)O,-3.7,-16.7,-34.2,-0.7,11.3,-0.6,nt,nt
C[C@H](O)[C@@H]1C(=O)N2CCc3c([nH]c4cccc(-c5ccccc5)c34)[C@@H]2C[C@@H]1N(C)C(=O)NC1CCCCC1,5.3,nt,-11.1,nt,nt,nt,nt,nt
c1ccc(CNc2ncnc3scc(-c4cccs4)c23)nc1,59.9*,11.2,4.0,20.1,1.6,31.3,-0.8,31.5
CC(C)(C)n1ncc2c(=O)n(CC(=O)OCc3ccccc3)cnc21,60.7*,42.1,32.6,13.4,10.3,60.0,59.2*,80.5*
O=C(Nc1ccc(OCc2ccccc2Cl)cc1)c1cccnc1,38.0*,24.4,67.3*,21.8,16.3,21.1,-4.2,11.1
Cc1nccn1CCOc1ccccc1Cl,68.3*,-7.6,-26.5,nt,3.7,4.0,2.2,7.9
COCCn1c(C)cc(C(=O)CSc2ccc(NC(C)=O)cc2)c1C,-12.8,-9.5,-18.8,8.2,-1.2,-12.7,nt,nt
CC(C)CC(=O)/C(=C/c1ccc(N(C)C)cc1)n1cncn1,12.5,10.5,6.3,4.8,10.4,5.1,nt,nt
CN(N=Cc1ccccc1O)C(=O)c1ccccc1N,1.7,nt,-37.2,nt,nt,nt,nt,nt
O=C(NCc1ccncc1)C1Cc2c(-c3ccccc3Oc3ccccc3)ccnc2O1 (stereo not drawn),37.6*,-2.1,19.1,nt,3.8,-6.8,-2.3,-4.4
CN(CC(=O)Nc1ccc(Cl)cc1)C(=O)c1cccc(S(=O)(=O)N2CCN(Cc3ccccc3)CC2)c1,37.5*,8.3,20.2,39.6,11.1,-7.4,0.7,5.0
COc1ccc(C(C)=O)cc1CSc1nnc(Nc2ccccc2)s1,49.9*,6.8,9.4,26.1,22.9,38.2,3.0,36.3
Cc1cc(C)nc(/N=C(\N)Nc2ccc(OCc3ccccc3)cc2)n1,47.0*,-14.4,1.6,23.2,33.7,19.8,3.7,27.1
CCCOc1ccc(/C=N/Nc2ccccc2[N+](=O)[O-])c(O)c1,44.1*,35.6,-16.6,30.1,-2.8,46.8,-47.9,46.5*
COc1ccccc1CC(=O)Nc1cccc(S(=O)(=O)N2CCOCC2)c1,2.8,3.6,8.3,7.8,-14.1,22.7,nt,nt
Cc1nc(-c2ccc(NC(=O)c3ccco3)cc2)cs1,41.0*,-26.8,42.9,2.2,-41.0,-2.5,-3.8,-4.2
COc1ccc(CC(=O)Nc2cccc(-c3nnc(-c4cccc(C)c4)o3)c2)cc1OC,53.3*,-4.0,13.9,-16.3,-6.7,-6.6,-20.0,10.9
CCCCCC(=O)N1CC2(CC(c3cccc(NC(=O)COc4ccc(Cl)cc4)c3)=NO2)C[C@@H]1C(N)=O (stereo partly drawn),41.9*,-2.6,36.3,17.3,-8.2,-4.2,-10.6,12.7
Cc1ccc(NC(=O)C2CCCN(C(=O)c3ccc(Cl)cc3)C2)cc1S(=O)(=O)N1CCOCC1 (stereo not drawn),37.6*,12.1,-11.8,20.7,14.9,9.5,-7.2,3.0
COc1ccc(CC(=O)Nc2cccc(-c3nnc(-c4ccc(C)cc4)o3)c2)cc1OC,-0.8,-7.1,-10.8,1.9,7.6,0.3,nt,nt
COC(=O)c1ccccc1NC(=O)CSc1nc(C)cc(C)n1,-3.6,-2.0,-23.9,4.2,3.6,19.5,nt,nt
CCOC(=O)CN1C(=O)[C@]2(OCCC=C[C@H]2C)c2c(Br)cccc21,-27.5,nt,6.0,nt,nt,nt,nt,nt
Cc1cccc(C)c1NC(=O)N1CCN(c2nc3ccccc3s2)CC1,47.9*,14.6,12.2,-1.4,8.0,28.3,-14.1,26.1
SMILES,NR2F2 inh,SRC1 inh,SRC2 inh,Gli-Sufu block,NR5A2 inv ag,NCOA3 inh,VP16 Luc counter,NR2F2 inh conf
CC(C)(C)c1ccc(C(=O)Nc2ccc(Oc3cccnc3)nc2)cc1,64.0*,23.1,17.2,-5.3,21.1,13.4,-7.9,61.5*
CCOc1ccc(-n2c(SCC(=O)Nc3cccc4ccccc34)nnc2-c2cccs2)cc1,-11.5,nt,-0.6,nt,nt,nt,nt,nt
COC(=O)[C@]12C[C@H](CC(=O)N3CCSCC3)C(=O)N(CCc3ccc(OC)c(OC)c3)C1=C[C@H](C(C)C)O[C@@H]2C1CC1,-14.4,nt,-9.2,nt,nt,nt,nt,nt
Cc1ccc(NS(=O)(=O)c2cccc(C(=O)NC3CCN(Cc4ccccc4)CC3)c2)cc1,39.9*,7.6,14.9,48.4,18.8,13.7,2.9,19.5
Cc1cccc(N2CC(C(=O)Nc3cccc(S(=O)(=O)N4CCCCC4)c3)CC2=O)c1C (stereo not drawn),47.0*,-3.2,19.9,3.4,-6.2,25.2,2.9,14.3
O=C(CSc1nc2c([nH]c3ccccc32)c(=O)n1-c1ccccc1)N1CCOCC1,3.5,0.4,-19.6,7.7,-0.2,0.1,nt,nt
Cc1c(C(C)C)c(=O)n(-c2ccc(S(=O)(=O)N3CCOCC3)cc2)n1C,21.9,-6.5,-73.1,4.1,6.0,-1.4,nt,nt
Nc1cc2ccccc2cc1NS(=O)(=O)N1CCCCC1,5.2,nt,-49.9,nt,nt,nt,nt,nt
NC(=O)c1c(N)[nH]c(C(=O)c2ccccc2)c1-c1ccc2ccccc2c1,2.5,nt,12.2,nt,nt,nt,nt,nt
CC(C)(C)c1ccc(C(=O)N2CCC2(C)C(=O)Nc2cnc3ccccc3c2)cc1 (stereo not drawn),20.9,2.8,0.9,nt,-8.7,9.7,nt,nt
CS(=O)(=O)c1ccc(NC(=O)c2cccc(S(=O)(=O)N3CCN(Cc4ccccc4)CC3)c2)cc1,40.8*,-22.3,-2.1,26.7,8.1,19.0,-6.4,15.7
C[C@@H]1CN([C@H](C)CO)C(=O)c2cc(NS(=O)(=O)c3ccccc3)ccc2O[C@@H](C)CCCCO[C@@H]1CN(C)Cc1ccccc1,-0.1,nt,-2.2,nt,nt,nt,nt,nt
Cc1ccc(OCc2nnc(SCC(=O)Nc3ccc4c(c3)OCO4)n2Cc2ccco2)cc1,13.8,nt,-0.3,nt,nt,nt,nt,nt
COc1ccc(/C=C2/SC(=S)N(CCC(=O)O)C2=O)cc1,45.9*,49.4,84.3*,27.4,20.1,48.1,12.3,56.0*
O=C(Nc1ccc(CN2CCS(=O)(=O)CC2)cc1)c1ccc(F)cc1,11.2,-15.4,-13.6,2.1,-4.7,-14.7,nt,nt
COc1ccc(N=Nc2cc(C)ccc2O)cc1,-52.8,-151.0,-66.8,-74.5,-140.3,-66.3,nt,nt

# Bioassay records as filed in PubChem.
